The record followed here is PubChem BioAssay.

Assay [1] in a line: Wnt pathway potentiators raising nuclear beta-catenin – imaging, WNT3A-conditioned medium, mouse C2C12, NPC library, primary screen (AID 1117326; in the data active = nuclear beta-catenin stimulation mostly above about 4.2%, no sharp cut-off; inactive = mostly below about 10%). The conditions noted are these: stronger effect = higher value.
Assay [2] in a line: stimulators of insulin release from INS-1E, primary screen, cell-based, 5 mM glucose, NPC library (AID 1117329;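 active = compound raises insulin release from rat beta cells at 5 mM glucose, no numeric limit stated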). To be noted: rat INS-1E insulin secretion, at 10 µM, stronger effect = higher value.
A short description of assay [3]: growth inhibition of GSK3B-pretreated HCT116 cells – cell-based, CellTiter-Glo, 0.2 to 20 µM (AID 1117336;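 active = compounds lowering colon cancer cell viability after pretreatment blocking the GSK3B kinase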). To be noted: HCT116 viability after GSK3B inhibitor, at 20 µM, stronger effect = higher value.
Assay [4] is described as follows: inhibition of endothelial tube formation, primary screen, imaging, VEGF stimulated, CD31 staining, tube area, NPC library (AID 1117340;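 active = compound that reduces growth-factor-driven endothelial tube area in a mixed cell culture, no cutoff stated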). To be noted: VEGF-stimulated ADSC/ECFC co-culture, at 10 µM, stronger effect = higher value.
Assay [5] can be described thus: GLP1 release stimulators, primary, NCI-H716, NPC library (AID 1117341;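 active = compound raises GLP1 secretion from the human gut endocrine cells, with no numeric limit stated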). The conditions noted are these: NCI-H716 cells, at 10 µM, stronger effect = higher value.
Assay [6] can be described thus: HCT116 colon cancer cell growth inhibition, primary screen, CellTiter-Glo luminescence, NPC library (AID 1117342;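 active = compounds that lower survival of HCT116 colon cancer cells in the luminescence readout, no numeric limit stated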). To be noted: at 20 µM (top of the series). On the technique in general: In ATP-based viability assays light output follows the ATP content of the culture.
Assay [7] is described as follows: reduced SW480 viability measured with CellTiter-Glo, NPC library, primary (AID 1117343;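 active = compounds that lower viability of the colon cancer cells in the luminescence readout, with no numeric limit stated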). The conditions noted are these: CellTiter-Glo luminescence; at 20 µM (top of the series).
The nature of assay [8]: NPC library primary testing for decreased DLD-1 cell viability via CellTiter-Glo (AID 1117346;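 active = compounds that lower survival of DLD-1 colon cancer cells in the luminescence readout, no cutoff given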). The conditions noted are these: DLD-1 viability, CellTiter-Glo luminescence; at 20 µM (top of the series).
Assay [9] is described as follows: liver-stage malaria parasite load reduction – cell-based, known kinase inhibitor set, luminescence, hepatoma host viability (AID 624392).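 Also: infected cells incubated roughly two days before readout.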 To be noted: Plasmodium liver stage in hepatoma cells, luciferase luminescence, concentration not given here; liver cell % of control: measured here: host liver cell viability; parasite % of control: stronger effect = lower value.
A short description of assay [10]: altered dexamethasone sensitivity, NF-kB reporter, cell-based, luciferase, IL-1B stimulus (AID 624486).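 As to percent of negative control (+Dex): 100% = mean signal of vehicle control wells on the plate.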 To be noted: IL-1B + dexamethasone, luminescence; percent of negative control (+Dex): actives lie on both sides, concentration not given here; z-score: measured here: IL-1B alone, no Dex.
The nature of assay [11]: C. elegans survival during P. aeruginosa infection – whole organism (AID 651566).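 Also: tested at 14 µM; sign flipped so higher z means a lower ratio.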 The conditions noted are these: C. elegans killed by P. aeruginosa, survival ratio.
A short description of assay [12]: pro-inflammatory signaling induction in mouse macrophages – cell-based, murine, luminescence (AID 652131). The conditions noted are these: murine macrophage pro-inflammatory reporter, stronger effect = higher value.
Assay [13] has as its target Cellular tumor antigen p53 (Homo sapiens) (UniProt P04637). The assay is described as follows: GFP-p53 level modulators in HPV16+ cells – imaging, known kinase inhibitor set, EGFP/DsRed ratio (AID 1053116).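 Also: cells exposed to compounds for 24 h at 37 °C before reading.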 To be noted: GFP-p53 stability, stronger effect = higher value; EGFP object count: measured here: GFP-p53 positive objects count.
Assay [14] in a line: inducers of IRF3 signaling, differentiated THP-1 – cell-based, PMA-stimulated THP-1, luminescence (AID 1053176). The conditions noted are these: PMA-differentiated THP-1, IRF3 reporter luminescence; stronger effect = higher value.
Assay [15] is described as follows: MELAS cybrid and Rieske KO viability enhancers – cell-based, MELAS cybrids, Rieske KO mouse fibroblasts, CellTiter-Glo, primary screen (AID 1508586;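 active = mean z-score across replicates of 1.96 or higher in either the MELAS or the Rieske mutant cell line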;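 also: z relative to plate mean and SD of compound and empty wells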). To be noted: low glucose.

The source made the active and inactive calls. Unless noted, no rule for the calls is given here.

Sequence of Cellular tumor antigen p53 (Homo sapiens) (P04637 whole entry, looked up): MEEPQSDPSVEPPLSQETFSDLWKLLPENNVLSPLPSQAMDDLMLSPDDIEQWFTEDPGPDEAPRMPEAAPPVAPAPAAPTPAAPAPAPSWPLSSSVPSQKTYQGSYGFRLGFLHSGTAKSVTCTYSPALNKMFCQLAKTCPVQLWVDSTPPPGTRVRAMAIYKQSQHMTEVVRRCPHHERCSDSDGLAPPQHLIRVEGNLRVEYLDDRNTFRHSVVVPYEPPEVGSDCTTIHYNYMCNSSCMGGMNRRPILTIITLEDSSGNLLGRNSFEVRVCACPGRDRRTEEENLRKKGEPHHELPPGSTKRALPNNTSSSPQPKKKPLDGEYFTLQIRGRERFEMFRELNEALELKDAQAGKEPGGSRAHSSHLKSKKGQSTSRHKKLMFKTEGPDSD

For the compound `CC(C)(C)NC[C@H](O)c1ccc(O)cc1Cl`, the nuclear beta-catenin stimulation is 0.3% (inactive) in assay [1] (at 10 µM) and -0.2% in assay [1] (stimulation, at 2 µM). Further, the insulin secretion stimulation in assay [2] was 7.2% (inactive). Also, in assay [3], the viability decrease was 13.2% (inactive). Moreover, the tube area decrease in assay [4] is -4.4% (inactive). For the same compound, the GLP1 secretion stimulation in [5] is 5.5% (inactive). For the same compound, the inhibition of viability in assay [6] is 35.7% (inactive). Moreover, the viability decrease (inhibition) is 37.1% (inactive) in assay [7] and 8.8% (inactive) in assay [8].

As for `CCN1CCCC1CNC(=O)C(O)(c1ccccc1)c1ccccc1` (configuration not stated), the nuclear beta-catenin stimulation is 1.8% (inactive) in assay [1] (at 10 µM) and 1.9% in [1] (stimulation, at 2 µM). In addition, the insulin secretion stimulation in [2] is 8.1% (inactive). In addition, the viability decrease in assay [3] is -4.1% (inactive). Also, the tube area decrease in assay [4] is -2.9% (inactive). For the same compound, the GLP1 secretion stimulation in assay [5] was -0.1% (inactive). The inhibition of viability in assay [6] was 10.9% (inactive). The viability decrease (inhibition) in assay [7] was 24.2% (inactive); in assay [8], -4.5% (active).

In the case of `O=C(O)c1cc(Oc2ccc(C(F)(F)F)cc2Cl)ccc1[N+](=O)[O-]`, the nuclear beta-catenin stimulation in [1] (at 10 µM) was 1.4% (inactive); in [1] (stimulation, at 2 µM), 0.5%. In assay [2], the insulin secretion stimulation was 4.1% (inactive). The viability decrease in assay [3] is -10.9% (inactive). The tube area decrease in assay [4] is 0.3% (inactive). Further, the GLP1 secretion stimulation in [5] is 3.1% (inactive). In assay [6], the inhibition of viability is 9.4% (inactive). The results for the viability decrease (inhibition) in [7] and in assay [8] were -9.4% (inactive) and -3.5% (inactive), respectively.

Consider `CCC(CC)(CNC(=O)CCCO)c1cccc(OC)c1`, for which the nuclear beta-catenin stimulation in [1] (at 10 µM) was -1.1% (inactive); in assay [1] (stimulation, at 2 µM), -0.7%. For the same compound, the insulin secretion stimulation in [2] is 0.4% (inactive). Further, in assay [3], the viability decrease was -15.7% (inactive). The tube area decrease in [4] was 11.5% (inactive). Moreover, the GLP1 secretion stimulation in assay [5] is -1.4% (inactive). The inhibition of viability in [6] is -6.33% (inactive). Further, the viability decrease (inhibition) in [7] is -5.8% (inactive); in assay [8] it was -6.4% (inactive).

For the compound `NCCS[As](SCCN)c1ccc(Nc2nc(N)nc(N)n2)cc1`, the nuclear beta-catenin stimulation in assay [1] (at 10 µM) was -1.4% (inactive); in assay [1] (stimulation, at 2 µM), -0.4%. Moreover, the insulin secretion stimulation in assay [2] was 0.6% (inactive). For the same compound, the viability decrease in [3] was -8.2% (inactive). For the same compound, the tube area decrease in assay [4] was 21.9% (inactive). Further, the GLP1 secretion stimulation in [5] was -3.3% (inactive). In assay [6], the inhibition of viability was 0.1% (inactive). Further, the viability decrease (inhibition) in assay [7] was -3.2% (inactive); in assay [8] it was -34.2% (inactive).

Take `CCC1(c2ccccc2)C(=O)N(COC)C(=O)N(COC)C1=O`: the nuclear beta-catenin stimulation was 0.6% (inactive) in assay [1] (at 10 µM) and 0.4% in assay [1] (stimulation, at 2 µM). Also, in assay [2], the insulin secretion stimulation was 0.35% (inactive). Moreover, in assay [3], the viability decrease is 83.5% (active). In addition, in [4], the tube area decrease was 4% (inactive). Moreover, in assay [5], the GLP1 secretion stimulation was 1.4% (inactive). Also, the inhibition of viability in assay [6] is 96.3% (active). Moreover, the figures for the viability decrease (inhibition) in [7] and in assay [8] were 89.5% (active) and 62.9% (active), respectively.

In the case of `CNC(=O)Oc1cc(C)c(/C=C/c2cncc(C(=O)NC)c2)c(C)c1`, the liver cell % of control in assay [9] is 111%. Also, in assay [9], the parasite % of control was 110% (inactive). Moreover, the percent of negative control (+Dex) in [10] is 107% (inactive). In addition, the z-score in assay [10] is 1.96; in [11] it was -0.2 (inactive); in [12], -0.101 (inactive); in assay [15] (MELAS cybrid survival, CellTiter-Glo 48 h, stronger effect = higher value) it was -0.555 (inactive); in assay [15] (Rieske KO mouse fibroblast survival, CellTiter-Glo 72 h) it was 0.0985. Moreover, the EGFP object count in assay [13] was found to be 1. Also, the EGFP/DsRed ratio in [13] was 0.0984 (inactive). Also, the fraction signal in assay [14] was -0.0105 (inactive).

In the case of `Cn1cc(C2=C(c3cn(CCCNC(N)=N[N+](=O)[O-])c4ccccc34)C(=O)NC2=O)c2ccccc21`, in assay [9], the liver cell % of control is 106% and the parasite % of control was 62.5% (inactive). Further, in assay [10], the percent of negative control (+Dex) was 102% (inactive) and the z-score is -0.575. In addition, in assay [13], the EGFP object count came to 2.5 and the EGFP/DsRed ratio was 0.0481 (inactive). Further, in [14], the fraction signal was 0.0015 (inactive).
